In PubChem BioAssay AID1508600 (Functional Genomics Laboratory (NCATS/FGL), 2020):
The whole screen tested about 53,000 sequences, of which about 3,700 (7%) were called active. Only a selection was taken, and actives are over-represented in it overall. Values without a mark were called inactive.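 How the source made its calls: active means gene knockdowns whose robust z-score for IL-1 alpha signal is at least 2 or at most -2, so actives lie on both sides; inactive means the rest.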

Experiment: Components of the Cytosolic LPS Sensing Pathway: Gene Identification via Genome-wide siRNA Screen;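 further: robust z of the log signal after scaling to non-targeting control siRNA wells of the plate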
Settings: RAW264.7 macrophages, IL-1a HTRF, actives lie on both sides, screened at 100 nM (by protocol), cells primed 5 h with Pam3CSK4 first
Procedure, shortened: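 Three distinct siRNAs per gene were tested singly at 100 nM in RAW264.7 macrophages. Following Pam3CSK4 priming and 24 hour LipidA transfection, IL-1a secretion was read by HTRF.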

| Sequence | z-score |
| --- | --- |
| GGUAGACAGAGAAGAUAAATT against Slc35f5 | -2.01 (active) |
| GGGCUACUCAGCCUAUAGUTT against Asic4 | 1.22 |
| GGGUAUUUCCACUUCAUAGTT against Acsm2 | 1.59 |
| GGAAGAAGAGGAGGAGAUGTT against Zbtb7b | 3.17 (active) |
| CGGGAAGCAUCACUAUUUCTT against Nabp1 | -0.822 |
| GGACCAAGGCUUUAUGAACTT against Crygn | 0.404 |
| GGAACAUUGGUGUUACAGCTT against Atp5j | 2.29 (active) |
| CCAACGCGCACGGCCGCGCTT against Tmem158 | -0.359 |
| GGCCUUUUCCAUAAACUUUTT against Ddx60 | 0.873 |
| GCCACACACCUUCUAUAAUTT against Ptprs | -0.62 |
| GCAAGGAUCCACGCUUUUCTT against Ckmt2 | 1.34 |
| GGAGAAGGAGCAGAUUAAATT against Krt8 | 2.07 (active) |
| GGAUCUUAGCAUGUCAACATT against Zfp330 | -1.29 |
| GCUUAGAAUCUCUGGACAATT against Rnf168 | 3.21 (active) |
| GGAGAAAUUUAAGAAGAGUTT against Xrcc5 | 0.674 |
| GCUUCAGCUCUGAUUAACGTT against Alox8 | -0.233 |
| GGAUUUUAGUGAAUUCCAUTT against Asah1 | 0.0675 |
| GGCUAAACUGAAGGAAUUCTT against Fkbp10 | 0.875 |
| GGAACCAAGGAUGUGAAAGTT against Rab13 | -2.17 (active) |
| GGGCAGGUUGUCUUUCUACTT against Plpp1 | 0.997 |
| GGUAAUGGCUCACUUAAUATT against Malt1 | -0.427 |
| GGAAAAUGGUUGGUACUUUTT against Vwc2 | 0.219 |
| CCUGAAAAGCUAUUGGGUATT against Baat | -0.196 |

| Sequence | z-score |
| --- | --- |
| GGGCAUUGGGAUCCUCAAUTT against Olfr139 | -0.734 |
| GGUGGAUGGAUCACUGAGUTT against B230325K18Rik | -0.347 |
| GGAAUUACGAAGCUGUGUGTT against Cdkl3 | -2.36 (active) |
| GGGAGUAUUACCUCCUUCATT against Igbp1b | 0.00303 |
| CCUGUUAUGACCGUUCAUGTT against Prpf4 | 0.551 |
| CCCUUAUUGAUUCUUCAAGTT against Ngp | 0.342 |
| CCAUAAACGACGAAAUGAUTT against Usp11 | 0.189 |
| GCGGGAGUACUACGUCAAUTT against Reps2 | -2.07 (active) |
| CCACCUCCUCUCGAUACAATT against Zfp36 | 0.993 |
| GGACGAAAAGAAGUGUUUCTT against Lamb2 | -0.103 |
| GGCUUUGAGAGUUUGUCACTT against 2410004B18Rik | -1.62 |
| GGAUCAGACAUGCAAGAGGTT against Xlr5c | -1.81 |
| GAGUUCCAGUUUAUCCCUUTT against Klra1 | -2.06 (active) |
| CCUUAUUUAGCUAAGCAGATT against Ran | -2.95 (active) |
| GGAGGAAGCUGAACUCUGGTT against Ehmt2 | -0.655 |
| GCCAAUGACCCAAAUUCUATT against Ppip5k1 | 0.812 |
| GCGGUUAGCACAAUGUGAATT against Ppp2cb | -0.577 |
| GGCUUGAAUCACCAACCAGTT against Sgcz | 0.224 |
| GCAGCAUCGCUAUGUCCUGTT against Ccl26 | 0.182 |
| GGCUCAACGGGAUUACUUUTT against Pgd | -0.578 |
| GGCUUUUUGUUAAGGCAGCTT against Ap1ar | 1.59 |
| GCUGUCUCAAUCACCCUAATT against Olfr1427 | -1.23 |
| GCUCCUACAGAGAAUAAGATT against Eny2 | -1.7 |

| Sequence | z-score |
| --- | --- |
| GGCAUUGAAGGAAGUGAUCTT against Psmg3 | -2.9 (active) |
| GGGUUUCGCUAGAACCAUUTT against Plekhg5 | -0.541 |
| GGAAAUUGCUCAGGAGUUUTT against Anxa5 | -1.26 |
| GGAGAAAUGCCAUUGCGUCTT against Wnt3 | 0.169 |
| CCUGGACAUAACCAAUGUATT against Glrp1 | 1.5 |
| GAUUAGCAUCCAUGAACACTT against Tcl1b2 | 2.16 (active) |
| GCUCUGUCUUCAGGUCAUUTT against Olfr1040 | -0.0484 |
| GGCCAACACUAACACAGACTT against Tmem268 | -0.357 |
| GCAGAUCCGAGACAAGUAUTT against Cplx2 | -1.91 |
| CAAACCUUGUUGCCAUGACTT against Olfr406 | 0.0688 |
| CGUGUCAGAACUCGAUCUUTT against Tbcel | -0.549 |
| GGAUGAGGAAAACUUCCAGTT against Mup5 | 2.61 (active) |
| CCGAUGACGAACAGUUUGATT against Eif4ebp3 | 2.08 (active) |
| GGCAAUCAUGUGGACUUCATT against C230071H18Rik | 0.714 |
| GGUUCAUGGGUUUUAAGUGTT against Eif1 | 2.25 (active) |
| GCAUGGAGAUUCUGUGCGGTT against Trim45 | -1.13 |
| CGUAAUCUUCAUCUUAGUATT against Olfr613 | 0.601 |
| GGAGAAAUAGAUUCAGUGATT against Cep170 | -0.839 |
| GCCGUGAUGCCUAAAAUGCTT against Olfr543 | -0.306 |
| GGAUGAAAAGAUUGAACUCTT against Gart | 3.22 (active) |
| GCCAUAGGAGUGAUUGGAUTT against E130018O15Rik | -1.66 |
| GGGCUAUCUAUCAUAGUUUTT against Scp2 | 1.17 |
| CCUGCUUUGUAUCUCCUCCTT against Csprs | 0.184 |
